From PubChem BioAssay AID651899 (Broad Institute, 2012)
Potency and affinity values are given separately. Activity calls are given as the source filed them. A call without a number means that no potency is given here. The rule behind the calls is not given here.

Assay: HEK293 cell viability loss – plate reader, cherry-pick, cytotoxicity control, dose response (AID 651899);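 note: cells exposed to compound for 48 hours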
Details: series mostly up to 26 µM

Structure (SMILES)	outcome
CC1(C(=O)NCc2ccc(F)c(F)c2)Cc2c(-c3cccc(C(N)=O)c3)ccnc2O1 (stereo unspecified)	inactive
Cc1ccc(Cc2c(C)nc3nc(SCC(=O)NCc4ccco4)nn3c2C)cc1	inactive
Cc1ccc(Cc2c(C)nc3nc(SCC(=O)NCCN4CCOCC4)nn3c2C)cc1	inactive
Cc1cc(C)n2nc(C(=O)Nc3cccnc3)nc2n1	inactive
Cc1nnc(N2CCC(C(=O)N3CCCCC3)CC2)c2nn(-c3ccc(Cl)cc3)c(C)c12	inactive
CCc1c(C)nc2ncnn2c1Nc1ccc(C#N)c(Cl)c1	inactive
CC(=O)c1ccc(NC(=O)C2CC(=O)N(Cc3ccccc3)C2)cc1 (stereo unspecified)	inactive
O=C(O)CN1C(=O)/C(=C\c2cc(Br)ccc2OCc2ccc([N+](=O)[O-])cc2)SC1=S	inactive
COc1ccc(Cc2c(-c3ccc(OC)c(OC)c3)nc3ccc(C)cn23)c(C)c1	inactive
NC(=O)c1ccc(Oc2cccc3cccnc23)c([N+](=O)[O-])c1	inactive
CCC(=O)N1CC[C@@H]2[C@H]1c1cc(-c3cccc(F)c3)ccc1N(C)[C@H]2CO	inactive
COCCNC(=O)C[C@H]1CC[C@@H]2[C@H](COc3ccc(NC(=O)Nc4cccc(F)c4)cc3C(=O)N2C)O1	inactive
COc1ccc(-c2nc3ccc(Cl)cn3c2Cc2ccccc2)cc1OC	inactive
CSc1ccc(S(=O)(=O)N2CCC(C(=O)Nc3cccnc3)CC2)cc1	inactive
CCC(CO)[n+]1c(C)cc(/C=C2\Sc3ccccc3N2Cc2ccccc2)cc1C (stereo unspecified)	inactive
CCCOc1ccc2c3c(c(=O)oc2c1OCCC)CCC3	inactive
O=C(COc1ccc2ccc(=O)oc2c1)Nc1cccnc1	inactive
Cc1ccccc1-n1c(SCC(=O)N(C)C2CCS(=O)(=O)C2)nc2ccccc2c1=O (stereo unspecified)	inactive

Structure (SMILES)	outcome
COc1ccc(-c2ccc3c(c2)[C@H]2[C@H](CCN2C(=O)Cc2cccnc2)[C@H](CO)N3C)cc1	inactive
COCCNC(=O)C[C@@H]1CC[C@@H]2[C@@H](COc3ccc(NC(=O)Nc4cccc(F)c4)cc3C(=O)N2C)O1	inactive
Cc1ccc(S(=O)(=O)N(C)C)cc1NC(=O)CSc1nncs1	inactive
COc1ccccc1-c1cc(C(F)(F)F)nc(S(=O)(=O)CCCC(=O)O)n1	inactive
C#CCSc1nnc(-c2sc(-c3ccccc3)nc2C)n1C	inactive
Cc1cc(C)n(-c2ccc(C(=O)Nc3ccc4c(c3)OCO4)cc2)n1	inactive
COc1ccc(Cc2c(-c3ccc(OC)c(OC)c3)nc3c(C)cc(Br)cn23)c(C)c1	inactive
C[C@@H](C(=O)N1CCN(Cc2ccc3c(c2)OCO3)CC1)n1nnc2ccccc2c1=O	inactive
C/C=C/c1ccc2c(c1)O[C@@H](CN(C)C(=O)Nc1ccccc1)[C@H](C)CN([C@H](C)CO)S2(=O)=O	inactive
Cc1c(OC(C)C(=O)NCC2CCC(C(=O)O)CC2)ccc2c1oc(=O)c1ccccc12 (stereo unspecified)	inactive
O=C(Nc1ccc(F)c(F)c1)C1CCN(S(=O)(=O)c2cccs2)CC1	inactive
O=C1CCCc2c1cc(C(=O)NCCCN1CCOCC1)c(=O)n2-c1ccc(Cl)cc1	inactive
CC(=O)N1CC[C@@H]2[C@@H](CO)N(C)c3ccc(-c4cccc(F)c4)cc3[C@@H]21	inactive
COc1cc2c(cc1NC(=O)c1cccnc1)CCCC2	inactive
C/C=C/c1ccc2c(c1)O[C@@H](CN(C)C(=O)Cc1cccnc1)[C@H](C)CN([C@H](C)CO)S2(=O)=O	inactive
CC(CNC(=O)CCCn1ncn2c(cc3occc32)c1=O)c1ccccc1 (stereo unspecified)	inactive
Cc1ccc(/C=C(\CCC(=O)O)c2nc3ccccc3s2)cc1[N+](=O)[O-]	inactive
O=C(Nc1ccc2nccnc2c1)c1cnccn1	inactive
